Measurements from PubChem BioAssay (NCATS).
Inconclusive results are not listed. Unmarked numbers belong to inactive results. The source made the active and inactive calls. Calls follow the shape of the dose curve; as a rule, active = well fitted inhibition curve with a large enough effect; inconclusive = small, poorly fitted or top-dose-only effect; inactive = no such curve, though single readings can be large or run the other way.

Assay: BET inhibitor-based combinations targeting novel dependencies in MECOM-rearranged (r) AML: HNT-34 cell line (AID 2202234); also: nearly all actives have a fitted effect of over 35% in size;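 as to viability (% of control): plate controls were vehicle wells for no effect and cell-free wells for full effect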
Details: HNT-34 AML viability, CellTiter-Glo luminescence, 48 h; series mostly up to 46 µM; viability (% of control): at the top concentration
Source text: Ecotropic viral insertion site 1 (EVI1) is located on chromosome 3q26.2 as part of the MECOM (MDS and EVI1 complex) locus. Under normal hematopoiesis, EVI1 is a regulator of hematopoietic stem cell maintenance and self-renewal and EVI1 levels decrease as the cells differentiate. In approximately 5-10% of de novo acute myeloid leukemia (AML) EVI1 is aberrantly expressed, including Chromosomal inv(3)(q21;q26.2) or t(3;3)(q21;q26.2) alterations (MECOM-r) that account for about 50% of AML with EVI1 overexpression 31. AMLs with high levels of EVI1 have a poor prognosis and an overall survival time averaging between 10-14 months. EVI1 overexpression confers resistance in leukemia cells, highlighting the need to develop new targeted therapies for EVI1 overexpressing AMLs. Here, we performed an unbiased chemical drug screening by evaluating the single agent activity of a collection of 2,480 oncology-focused, approved and investigational drugs (NCATS Mechanism Interrogation Plates, MIPE v5.0) against a panel of seven AML cell lines. These included four MECOM-r cell-lines (AML-191, AML-194, UCSD-AML1 and HNT-34) and three non-MECOM-r AMLs (MV4-11, OCI-AML3 and SET-2). Exploiting the mechanistic redundancy built in the library, we identified target-level sensitivities in MECOM-r AML cells and relative activity as compared to other AML subtypes.
A collection of 2480 mechanistically annotated dugs (MIPE v5.0) was used to screen four 3q26.2 rearranged AML cell lines and three non-3q26.2 rearranged AML cell lines. This library purposely exploits redundancy by including multiple inhibitors of key onco-targets, while simultaneously encompassing mechanistic diversity, targeting more than 800 distinct mechanisms of action. Briefly, cells were seeded in 5 uL of growth media using a Multidrop Combi dispenser into 1536 well white polystyrene tissue culture treated plates (Corning) at a density of 500cells/well. For each cell-line, for each of the 2480 drugs in MIPE v5.0 library, an 11-point dose curve was generated via a 1536 pin-tool. Plates were incubated for 48 hr at standard incubator conditions, covered by a stainless steel gasketed lid to prevent evaporation. Cell viability was determined by luminescence based, Cell Titer Glo assay (Promega). In detail, 3 uL of Cell Titer Glo were added to each well and plates were incubated at room temperature for 15 min with a stainless-steel lid in place. Luminescence readings were taken using a Viewlux (PerkinElmer) with a 2 s exposure time per plate. Compound dose-response curves were normalized to DMSO and empty well controls on each plate. Quantitative drug activity data from dose-response curves was determined utilizing area Under the Curve (AUC) and Z-transformed AUC (Z-AUC, a mean-centering transformation applied to each individual cell-line screened).
Potency is read from the fitted curve at half-maximal effect.

SMILES	viability (% of control) [%]	Potency
COC[C@@H](NC(C)=O)C(=O)NCc1ccccc1	110	
COc1cc(C(=O)N2CC[C@@H](O)[C@@H](N)C2)cc2nc(-c3cc4ccccc4n3CC3CC3)n(C)c12	64.9	
Cc1cccc(C)c1NC(=O)CN1CCCC1=O	110	
O=c1cccc2n1CC1CNC[C@H]2C1	106	
CC(C)(NC(=O)O[C@@H]1CN2CCC1CC2)c1csc(-c2ccc(F)cc2)n1		14800 nM (active)
COc1ccc(C(=O)c2c(C)n(CCN3CCOCC3)c3ccccc23)cc1		2350 nM (active)
N[C@@H](Cc1ccc(N(CCCl)CCCl)cc1)C(=O)O		3720 nM (active)
CN[C@@H]1Cc2cccc3[nH]c(=O)n(c23)C1	109	
C[C@@H]1CC[C@@]2(OC1)O[C@H]1C[C@H]3[C@@H]4CC=C5C[C@@H](O[C@@H]6O[C@H](CO)[C@@H](O[C@@H]7O[C@@H](C)[C@H](O)[C@@H](O)[C@H]7O)[C@H](O)[C@H]6O[C@@H]6O[C@@H](C)[C@H](O)[C@@H](O)[C@H]6O)CC[C@]5(C)[C@H]4CC[C@]3(C)[C@H]1[C@@H]2C		5250 nM (active)
CCN(CC)C(=O)c1ccc(C2=CC3(CCNCC3)Oc3cccc(O)c32)cc1	74.3	
C/C(=C\c1csc(C)n1)[C@@H]1C[C@@H]2O[C@]2(C)CCC[C@H](C)[C@H](O)[C@@H](C)C(=O)C(C)(C)[C@@H](O)CC(=O)O1		8.3 nM (active)
Cn1cc(C2=C(c3cn(C4CCN(Cc5ccccn5)CC4)c4ccccc34)C(=O)NC2=O)c2ccccc21		5250 nM (active)
Cc1[nH]nc2ccc(-c3cncc(OC[C@@H](N)Cc4c[nH]c5ccccc45)c3)cc12		742 nM (active)
Cc1ccccc1-n1c(Cn2cnc3c(N)ncnc32)nc2cccc(C)c2c1=O	97.5	
c1ccc2c(CN3CCNCC3)cccc2c1	92.5	
C[C@@H]1C[C@@H]([C@H](O)CC2CC(=O)NC(=O)C2)C(=O)[C@@H](C)C1		263 nM (active)
Cn1c(/C=C/CO)c(CO)c2c1C(=O)C=C(N1CC1)C2=O	106	
C#CC1(O)CCC2C3CCC4=CC(=O)CCC4(C)C3CCC21C (stereo not given)	91.4	
O=C(O)C(=O)c1cn(Cc2ccccc2)c2ccc(-c3ccc(OC(F)(F)F)cc3)cc12	90.3	
CC(C)[C@]12O[C@H]1[C@@H]1O[C@@]13[C@@]1(C)CCC4=C(COC4=O)[C@@H]1C[C@@H]1O[C@@]13C2=O		166 nM (active)

SMILES	viability (% of control) [%]	Potency
C[C@]12CC[C@H](O)CC1=CC[C@@H]1[C@@H]2CC[C@]2(C)C(=O)CC[C@@H]12	114	
O=C1CC[C@@]2(O)[C@H]3Cc4ccc(O)c5c4[C@@]2(CCN3CC2CC2)[C@H]1O5	99.4	
CN1[C@H]2CC(O)C[C@H]1[C@H]1O[C@H]12 (stereo not given in full)	111	
CCCCCCC(C)(C)c1cc(O)c2c(c1)OC(C)(C)C1CC=C(CO)C[C@H]21 (stereo not given in full)		14800 nM (active)
CO/C1=C/C(C)=C\[C@@H](C)[C@@H](O)[C@@H](C)C/C(C)=C\C=C/[C@H](OC)[C@@H]([C@@H](C)[C@@H](O)[C@H](C)[C@@]2(O)C[C@@H](O)[C@H](C)[C@@H](C(C)C)O2)OC1=O		87.9 nM (active)
CN1CCN(c2ccc([N+](=O)[O-])c3no[n+]([O-])c23)CC1		18600 nM (active)
CC(O)(CS(=O)(=O)c1ccc(F)cc1)C(=O)Nc1ccc(C#N)c(C(F)(F)F)c1 (stereo not given)	91.2	
CC(C)CC(N(C)C)C1(c2ccc(Cl)cc2)CCC1 (stereo not given)	91.5	
C[C@H]1CCC/C=C/C2C[C@H](O)C[C@H]2[C@H](O)/C=C/C(=O)O1 (stereo not given in full)		296 nM (active)
CCN1CCN(C(=O)Cc2ccc(Nc3ncc(F)c(Nc4ccc(C(=O)Nc5ccccc5Cl)cc4)n3)cc2)CC1		1480 nM (active)
O=C(N[C@H]1CN2CCC1CC2)c1ccc(Cl)cc1	108	
N#CC(O[C@@H]1O[C@H](CO[C@@H]2O[C@H](CO)[C@@H](O)[C@H](O)[C@H]2O)[C@@H](O)[C@H](O)[C@H]1O)c1ccccc1 (stereo not given in full)	72.3	
C[C@@H]1O[C@@H](O[C@@H]2C=C3CC[C@@H]4[C@H](CC[C@]5(C)[C@@H](c6ccc(=O)oc6)CC[C@]45O)[C@@]3(C)CC2)[C@H](O)[C@H](O)[C@H]1O		14.8 nM (active)
COC1=C[C@@H]2[C@@H]3Cc4ccc(OC)c(O)c4[C@]2(CCN3C)CC1=O	88.6	
Cc1ncc(OC[C@@]2(c3cccc(F)c3)C[C@H]2C(=O)Nc2ccc(F)cn2)c(C)n1	96.4	
CC(C)c1cccc(C(C)C)c1O	107	
CC1=C2C[C@H]3[C@@H](CC=C4C[C@@H](O)CC[C@@]43C)[C@@H]2CC[C@]12O[C@@H]1C[C@H](C)CN[C@H]1[C@H]2C	98.8	
COCC1(CO)C(=O)C2CCN1CC2 (stereo not given)		5900 nM (active)
C[C@]12CC[C@H]3[C@@H](CC[C@@]45O[C@@H]4C(O)=C(C#N)C[C@]35C)[C@@H]1CC[C@@H]2O	87.6	
CC1(C)CC[C@]2(NC(=O)C(C)(F)F)CC[C@]3(C)[C@H](C(=O)C=C4[C@@]5(C)C=C(C#N)C(=O)C(C)(C)[C@@H]5CC[C@]43C)[C@@H]2C1		1660 nM (active)
